{"source": "PubChem BioAssay AID720598", "about": "(Broad Institute, 2013)", "experiment": "HT-29 colorectal cell cytotoxicity over time, dose response, HRas target identification project, CellTiter-Glo, multiple timepoints, dry powder (AID 720598)", "note": "Entries with a potency or affinity are not part of this list. The source made the active and inactive calls.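 Rule for the calls: active = viability drop at all three exposure times, fitted half-maximal dose at most twice the top valid dose; inconclusive = exposure times disagree in their calls; inactive = inactive at every exposure time.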"}
{"smiles": "CCC(=O)N(c1ccc(OC)c(Cl)c1)C(C(=O)NCCc1ccccc1)c1cccs1", "note": "(configuration not stated)", "values": [{"measurement": "outcome", "value": "inactive"}]}
{"smiles": "Cc1onc(C(=O)N2CCN(C(c3ccncc3)c3ccncc3)CC2)c1[N+](=O)[O-]", "values": [{"measurement": "outcome", "value": "inactive"}]}
